Bioassay records as filed in PubChem BioAssay.
HIV Env fusion – HIV envelope-mediated fusion inhibition; AID 651610; 360,000 tested, 1.1% active; HeLa-JRFL Env/CEM21 cell fusion, luciferase; inhibition, % at 12.3 µM;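 active = mean replicate inhibition score of at least 50 and every replicate individually at or above 50; inconclusive = only one of the two criteria met; inactive = mean below 50 and not all replicates reaching 50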;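 note: 0% = plate neutral controls and 100% = maraviroc near 300 nM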
CFTR F508del cor – correctors of CFTR F508del function in bronchial epithelial cells | CFBE cells, YFP halide quenching; stimulated with forskolin plus potentiator P3; % fluorescence drop versus neutral controls | activity (quench increase), % at 7.58 µM | 350,000 tested, 0.36% active | AID 720511;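 active = mean added fluorescence quench of at least 8% versus neutral control, with both replicates also reaching 8%; inconclusive = only one of the mean or replicate conditions met; inactive = mean below 8% and not both replicates reaching 8%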;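 note: cells transiently co-express mutant CFTR-F508del with the halide-sensitive YFP; corrector assay measuring rescue of mutant channel to the surface after 24 h compound exposure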
MITF act – increases MITF-driven TRPM1 promoter luciferase signal; SK-MEL-5 TRPM1-promoter luciferase, 24 h; % of positive control, neutral wells = 0; activation, % at 12.5 µM; 300,000 tested, 0.75% active; AID 588334;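 active = mean activation of at least 80% with every replicate also reaching 80%; inconclusive = mean reaches 80% but some replicate falls short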;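 note: 0% = neutral control wells and 100% = parthenolide positive control wells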
Wnt act – activators of Wnt/beta-catenin signaling. Wnt/beta-catenin reporter cell assay, activator, plate reader. activation, % at 9.35 µM. 300,000 tested, 1.2% active. AID 743398; in the data active = activation above about 30%, passing the limit was not always enough; inconclusive = no clear call, values can overlap the other calls;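 note: 0% = neutral control wells and 100% = positive control wells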
INS-1E GSIS act – primary screen for activators of insulin secretion dependent on glucose, INS-1E cells, GLuc reporter luminescence; activation, % at 16.6 µM; AID 743287; INS-1E GLuc reporter insulin secretion, 2-3 h; 370,000 tested, 0.61% active;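 active = lowest replicate activation of at least 40%, so every replicate reaches that level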;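 note: 0% = median of neutral control wells and 100% = median of IBMX positive control wells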
Numbers without * were called inactive; u = inconclusive; x = not tested or not shown; [ ] = another dose, or the depositor's remark. This is a sample that favours compounds with a hit; in the whole collection about 2.7% have one here.

SMILES | HIV Env fusion | CFTR F508del cor | MITF act | Wnt act | INS-1E GSIS act
CC(=O)c1cnc2c(-c3cccc(Br)c3)cnn2c1C | -66.9 | x | 94.7* | 9.0 | 1.7
C[C@@H](NC(=O)[C@H]1[C@H](CO)[C@H]2Cn3c(cccc3=O)[C@@H]1N2C(=O)C1CCCC1)c1ccccc1 | x | 1.8 | x | x | 1.6
CS(=O)(=O)Nc1ccc2c(c1)[C@@H]1C[C@@H](CC(=O)N3CCc4ccccc4C3)O[C@H](CO)[C@@H]1O2 | 62.8*[16.7 µM] | -4.4 | x | x | 14.0
Cn1nnnc1Sc1ncnc2scc(-c3ccc(Cl)cc3)c12 | -33.0 | -8.0 | -88.5 | -18.2 | 70.4*
CCNC(=O)[C@@H]1[C@@H](CO)[C@@H]2Cn3c(ccc(-c4ccccc4)c3=O)[C@H]1N2Cc1ccccc1 | x | -0.2 | x | x | -3.4
C[C@@H]1CN([C@@H](C)CO)C(=O)c2cccc(NC(=O)c3ccncc3)c2O[C@H]1CN(C)S(=O)(=O)c1ccccc1 | -10.5[16.7 µM] | -0.1 | x | x | 9.2
Cc1c(OCC(=O)NCCN2CCOCC2)ccc2c3c(c(=O)oc12)CCC3 | -2.0 | 10.9* | 5.1 | 0.7 | -3.7
Cc1nn(-c2ccccc2)c(Cl)c1C(=O)NC1CCCCC1 | 6.5 | -1.7 | 12.5 | -1.5 | 9.5
Cn1ccnc1SCc1cc(=O)[nH]c2ccccc12 | x | -0.7 | 20.6 | 4.8 | 2.2
CS(=O)(=O)Nc1ccc2c(c1)[C@@H]1C[C@@H](CC(=O)NCCN3CCCCC3)O[C@@H](CO)[C@@H]1O2 | -5.0[16.7 µM] | -1.2 | x | x | -8.7
CC(=O)Nc1nnc(COc2ccc(Cl)cc2)s1 | -17.6 | 1.6 | 100.1* | -1.4 | 5.8
O=C(c1cc(-c2ccc(F)cc2)on1)N1CCOCC1 | -15.6 | -0.1 | x | 0.0 | 21.8
C[C@@H]1CN([C@@H](C)CO)C(=O)c2cc(NC(=O)Nc3cccc4ccccc34)ccc2O[C@H]1CN(C)S(=O)(=O)c1ccc(Cl)cc1 | x | -1.9 | x | x | 0.8
Cc1ccc2c(c1)c1c(n2C)C(C(N)=O)CCC1 (stereo not drawn) | -13.0 | x | -2.0 | 3.6 | x
Cc1cnc(C(=O)OCC(=O)NCc2ccccc2)cn1 | -56.1 | x | x | -1.6 | x
N=c1ccn(CC(=O)c2ccc(-c3ccccc3)cc2)cc1 | 68.7* | 5.1 | -30.9 | -9.9 | -25.4
CCCc1cn(CC[C@@H]2CC[C@@H](NC(=O)Nc3ccc4c(c3)OCO4)[C@@H](CO)O2)nn1 | 8.7[16.7 µM] | 1.5 | x | x | 13.2
O=C(CSc1nc2nn(-c3ccccc3)c(=O)c-2c2n1CCCCC2)Nc1ccc(OC(F)F)cc1 | 27.9 | 8.1* | -1.1 | -2.7 | -50.8
CNC[C@H]1Oc2c(NC(=O)Nc3ccc4c(c3)OCO4)cccc2C(=O)N([C@H](C)CO)C[C@@H]1C | 63.8*[16.7 µM] | -4.6 | x | x | 11.5
Cc1ccc(C(=O)C[n+]2cc(-c3ccc(C)cc3)n3c2CCCCC3)cc1 | 68.0* | x | -76.8 | x | -42.4
CCOC(=O)/C=C1\Nc2ccccc2SC1=O | 112.9* | x | x | 22.0 | x
COc1ccccc1-c1ccc([C@@H]2[C@@H](CO)N(C(=O)C3CCOCC3)[C@H]2C#N)cc1 | 6.5[16.7 µM] | -5.4 | x | x | -9.1
Cc1ccc(S(=O)(=O)SC/C=C/CSS(=O)(=O)c2ccc(C)cc2)cc1 | 2.1 | 0.2 | 3.7 | 3.2 | 5.1
C/C=C/c1ccc2c(c1)O[C@H](CN(C)C(=O)NC1CCCCC1)[C@H](C)CN([C@@H](C)CO)S2(=O)=O | 56.2*[16.7 µM] | 2.4 | x | x | -15.1
COc1ccc2c3c(n(C)c2c1)[C@@H](CO)N(Cc1ccccc1)CC31CCN(C)CC1 | x | -1.5 | x | x | 2.9
SMILES | HIV Env fusion | CFTR F508del cor | MITF act | Wnt act | INS-1E GSIS act
Clc1ccccc1OCc1nc(-c2ccc(Br)o2)no1 | -3.3 | 0.6 | x | 15.8 | 2.1
O=Cc1c(-c2ccc(Cl)cc2)oc2ccc(O)cc12 | -49.1 | -2.5 | x | 83.9* | -4.3
COc1ccc([N+](=O)[O-])c2c(=O)ccoc12 | x | x | 1.0 | x | 41.0*
C[C@@H]1CN([C@@H](C)CO)S(=O)(=O)c2ccc(C#CC3CC3)cc2O[C@H]1CN(C)C(=O)Nc1cc(F)ccc1F | -4.1[16.7 µM] | 5.4 | x | x | -20.4
CC(=O)Nc1ccc(Cl)c(-c2nc3ncccc3o2)c1 | -4.0 | -1.4 | 2.5 | 1.6 | 57.5*
Cc1cc(/C=N/n2c(COc3ccccc3C)nc3ccccc3c2=O)c(O)c([N+](=O)[O-])c1 | 7.7 | 8.2* | 6.5 | 0.6 | 3.4
C[C@@H]1CN([C@H](C)CO)C(=O)Cc2cc(NC(=O)c3ccncc3)ccc2O[C@H]1CN(C)Cc1ccccc1 | 20.5[16.7 µM] | 0.2 | x | x | 12.3
COc1cc2cnc(-c3ccccc3)c(-c3ccc(C(F)(F)F)cc3)c2cc1OC | 84.4* | 1.4 | 15.2 | 0.5 | -0.9
Cc1cccc(S(=O)(=O)N[C@H]2CC[C@@H](CCn3cc(-c4ccccn4)nn3)O[C@H]2CO)c1 | 28.5[16.7 µM] | 0.2 | x | x | -9.0
CC(C)c1ccc(/C=N/N2CCCCC2)cc1 | -48.0 | -0.9 | 97.8* | 45.4* | -44.2
C[C@H]1CN([C@@H](C)CO)C(=O)c2c(c3ccccc3n2C)-c2ccccc2CO[C@@H]1CN(C)C(=O)Cc1ccccc1 | 58.6*[16.7 µM] | -3.7 | x | x | -1.2
COc1ccccc1CNc1nc(NCCOc2ccccc2Cl)c2sccc2n1 | 72.4* | -3.1 | x | -6.2 | -3.1
COc1cc(C(=O)Nc2ccc(NC(=O)c3ccccc3)nc2)cc(OC)c1OC | 12.7 | 2.4 | 10.3 | 3.6 | 3.1
COc1ccc(C(=O)Nc2ccc(NC(=O)c3cccc(F)c3)cn2)cc1 | -2.0 | 13.3* | 7.2 | -1.1 | 12.2
COc1ccc(/C=C2\SC(=O)N(CCNC(=O)C3CC4C=CC3C4)C2=O)cc1 (stereo not drawn) | -14.2 | 2.4 | 136.1* | -1.4 | -1.0
CCc1cc2c(=O)n(C(C)C(=O)OC3CCCCC3)cnc2s1 (stereo not drawn) | x | x | 99.8* | 1.5 | -16.8
O=C(N1CCOCC1)N1CCN(c2ccccn2)CC1 | x | x | 11.0 | x | 46.0*
COc1ccc(NC(=O)N2C[C@@H](O)COC[C@@H]3O[C@H](CC(=O)NC4Cc5ccccc5C4)CC[C@H]32)cc1 | x | -2.4 | x | x | -1.3
CCN(CC)C(=O)c1nc(-c2cccc3ccccc23)no1 | -19.3 | 7.0 | x | 75.0* | x
CCSc1nnc2ccc(-c3cccs3)nn12 | -2.8 | -2.6 | 19.7 | -1.0 | 42.5*
Cc1nn2c(NCc3ccccn3)cc(C(C)(C)C)nc2c1-c1ccccc1 | 12.3 | -1.3 | -5.8 | 2.8 | 21.0
O=C(C[C@@H]1C=C[C@@H](NS(=O)(=O)c2ccc(F)cc2)[C@H](CO)O1)N1CCN(c2ccccc2)CC1 | 10.1[16.7 µM] | 3.1 | x | x | 2.4
CC(C)CCNC(=O)C(=O)Nc1ccc2c(c1)N(S(=O)(=O)c1cccs1)CCC2 | -12.6 | 12.1* | -8.1 | -1.3 | -15.2
CCN1CCN(C(=S)Nc2ccsc2C(=O)OC)CC1 | -1.4 | -0.8 | -11.0 | 2.8 | -0.2
CCCNC(=O)N1C[C@H](C)[C@H](OC)CN(C)C(=O)c2ccc(NS(=O)(=O)CC(F)(F)F)cc2OC[C@H]1C | -2.2[16.7 µM] | -2.7 | x | x | 13.3
